Hits are enriched below; roughly 11% of the tested compounds scored in any of these assays.
hNpr1 antagonist: Natriuretic polypeptide receptor (hNpr1) antagonism - Primary qHTS. Atrial natriuretic peptide receptor 1 (Homo sapiens), P16066. AID 1347048, 2019. hit rate 1.6% among 76,000. HEK293 hNpr1 GloSensor cGMP, ANP-stimulated luminescence. Potency, µM (top dose mostly 46.3 µM), hits mostly inhibitors; calls by dose curve; further: nearly all actives have a fitted effect of over 60% in size
Target sequence (P16066 whole entry, looked up): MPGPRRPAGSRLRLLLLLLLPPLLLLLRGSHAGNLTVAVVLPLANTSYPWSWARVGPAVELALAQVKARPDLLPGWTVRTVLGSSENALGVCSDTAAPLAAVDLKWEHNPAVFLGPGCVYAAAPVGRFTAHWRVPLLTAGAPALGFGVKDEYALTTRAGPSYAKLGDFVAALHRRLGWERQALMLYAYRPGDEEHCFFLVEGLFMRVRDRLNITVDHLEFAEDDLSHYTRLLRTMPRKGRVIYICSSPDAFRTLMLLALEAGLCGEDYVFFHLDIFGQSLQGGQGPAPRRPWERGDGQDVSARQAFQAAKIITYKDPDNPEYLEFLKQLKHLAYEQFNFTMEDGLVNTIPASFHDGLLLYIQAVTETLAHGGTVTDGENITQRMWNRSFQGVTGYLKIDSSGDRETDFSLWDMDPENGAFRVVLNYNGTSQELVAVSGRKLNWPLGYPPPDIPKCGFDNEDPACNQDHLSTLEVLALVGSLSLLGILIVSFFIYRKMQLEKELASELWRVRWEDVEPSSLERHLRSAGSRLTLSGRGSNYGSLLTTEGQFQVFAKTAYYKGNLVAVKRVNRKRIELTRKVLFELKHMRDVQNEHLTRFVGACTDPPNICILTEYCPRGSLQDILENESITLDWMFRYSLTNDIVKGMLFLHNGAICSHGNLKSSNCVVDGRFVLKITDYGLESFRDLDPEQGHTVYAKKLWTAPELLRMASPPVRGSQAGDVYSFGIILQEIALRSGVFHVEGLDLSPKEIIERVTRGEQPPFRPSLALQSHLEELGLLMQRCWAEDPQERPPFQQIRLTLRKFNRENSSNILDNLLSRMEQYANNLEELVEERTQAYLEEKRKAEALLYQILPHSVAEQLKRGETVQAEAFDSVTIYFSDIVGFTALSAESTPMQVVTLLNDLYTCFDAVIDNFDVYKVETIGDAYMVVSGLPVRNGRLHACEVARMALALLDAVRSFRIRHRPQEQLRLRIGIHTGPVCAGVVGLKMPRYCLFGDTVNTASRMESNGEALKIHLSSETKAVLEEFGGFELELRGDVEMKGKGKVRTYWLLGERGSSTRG
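Compound pre-incubated 30 min at room temperature on GloSensor-loaded HEK293 cells stably carrying hNpr1 and the pGS-40F cGMP biosensor. Stimulation uses hNppA at 0.1 nM final; luminescence is taken at baseline and 20 min post-agonist.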
HEK293 tox: Cytotoxic Profiling in HEK 293 Cell Line of Diverse Libraries Using Quantitative High-Throughput Screening. hit rate 6.6% among 94,000. HEK 293 viability, ATP luminescence (CellTiter-Glo), 48-72 h. AID 1345083, 2018. Potency, µM (highest dose often 115 µM), most hits filed as inhibitors; further: nearly all actives have a fitted effect of over 60% in size
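Read-out: CellTiter-Glo ATP luminescence. Cells: HEK 293, 250 cells/well. Exposure: 48 or 72 hr, 37 degree Celsius.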
FLuc inh: Firefly luciferase inhibition profiling of diverse chemical library using quantitative high-throughput screening; Luciferin 4-monooxygenase (Photinus pyralis), P08659; purified P. pyralis luciferase, luminescence, biochemical; Potency, µM (doses to about 115 µM), usual class: inhibitors; hit rate 2.5% among 76,000; AID 1347043, 2019; further: nearly all actives have a fitted effect of over 65% in size
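Inhibitors were tested against purified firefly luciferase in a biochemical, low-substrate format (both substrates at 10uM) and luminescence measured with a CCD imager.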
NIH3T3 tox: Cytotoxic Profiling in NIH 3T3 Cell Line of Diverse Libraries Using Quantitative High-Throughput Screening | hit rate 4.3% among 94,000 | Potency, µM (highest dose often 96.7 µM), actives largely listed as inhibitors | NIH 3T3 viability, CellTiter-Glo ATP luminescence, 48-72 h | AID 1345082, 2018; further: nearly all actives have a fitted effect of over 55% in size
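NIH 3T3 cells at 400 cells/well received 23 nL of compound by pintool and were incubated 48 or 72 h at 37 °C. Viability was read as ATP-coupled CellTiter-Glo luminescence.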
Large screens that a line does not name were inactive. Unless noted, the call rests on the fitted dose curve; in most records, active means well fitted curve in the direction sought with a large enough effect; inconclusive means small, poorly fitted or top-dose-only effect, or another doubt; inactive means no such curve, though single readings can be large; an effect the other way counts as inactive or inconclusive.

Cc1cc(Cn2cc3c4c(cccc42)[C@H](CC(C)C)N[C@H](C(=O)NCc2ccccn2)C3)no1	HEK293 tox 32µM, NIH3T3 tox inconclusive
Cn1cc(CN2CCN(c3ccc(C#N)cn3)CC2)c(-c2ccccc2)n1	HEK293 tox 79µM, NIH3T3 tox inconclusive
COc1ccc(NC(=O)N[C@H]2CO[C@H]3[C@@H]2OC[C@@H]3n2nnnc2-c2ccc3c(c2)OCO3)cc1	HEK293 tox inconclusive, NIH3T3 tox inconclusive
CCCNC(=O)CCC1CCN(C(=O)c2ccccc2F)CC1	FLuc inh 39.8µM
CC(C)(C)c1ccc(C(=O)N2CCN(C(=O)c3nnn4c3COC(c3ccc(F)cc3)C4)CC2)cc1 (centres undefined)	HEK293 tox inconclusive, NIH3T3 tox inconclusive
O=C(c1cccc(O)c1)N1CCc2c(n(CCOc3ccccc3)n(-c3ccccc3)c2=O)C1	NIH3T3 tox 22.4µM
C=CCOc1c(OC)ccc2c1CN(CCOC)C(=O)CCN2CC(O)COc1ccccc1 (centres undefined)	HEK293 tox inconclusive (no result: hNpr1 antagonist, FLuc inh)
O=C(NCC1CC1)c1cn2cc(-c3ccccc3)sc2n1	HEK293 tox 100µM, NIH3T3 tox inconclusive (no result: hNpr1 antagonist, FLuc inh)
Cc1ccc(-c2cn3c(n2)N(S(C)(=O)=O)CCC3)cc1	HEK293 tox inconclusive
O=C(C1CCCCC1)N1CCC(C2CCN(Cc3cccc(F)c3F)CC2)C1 (centres undefined)	HEK293 tox 79.4µM, NIH3T3 tox inconclusive
CCN1c2cc(C(=O)Nc3cccc(C(F)(F)F)c3)ccc2C(=O)N2CCCCC21 (centres undefined)	HEK293 tox 28µM, NIH3T3 tox inconclusive
O=C(NCc1cccc(F)c1)C1CCN(c2nccc(Nc3ccccc3Cl)n2)CC1	HEK293 tox 44.7µM, NIH3T3 tox inconclusive (no result: hNpr1 antagonist, FLuc inh)
Cc1ccc(NC(=O)Nc2ccc(C)n(CC(=O)NC3CCCCC3)c2=O)cc1	hNpr1 antagonist inconclusive, HEK293 tox inconclusive, FLuc inh 0.4µM, NIH3T3 tox inconclusive
CC1=C[C@@H](CNC(=O)c2ccccc2)[C@H](C(C)C)C[C@H]1CC(=O)N1CCCC1	HEK293 tox inconclusive, NIH3T3 tox inconclusive
CN(CCc1ccccn1)[C@@H]1[C@H](O)[C@H](CO)O[C@@H]1CN(Cc1ccc(F)cc1)Cc1ccc(F)cc1	HEK293 tox 35.5µM, NIH3T3 tox 50.1µM
COCCN1C(=O)CS(=O)(=O)C12CCN(C(=O)c1ccc(F)c(F)c1)CC2	none
Cc1nn(-c2ccccc2)c2c1C(C1CC1)N(C1CCN(C(=O)c3cccc(Cl)c3)CC1)C2=O (centres undefined)	HEK293 tox inconclusive (no result: hNpr1 antagonist, FLuc inh)
CCCN(C)c1nccnc1OC1CCN(C(=O)C2CCCCC2)C1 (centres undefined)	HEK293 tox inconclusive, FLuc inh inconclusive
c1ccc(N2CCN(c3cc4c(cn3)CN(Cc3ccncc3)CCN4)CC2)nc1	hNpr1 antagonist inconclusive, HEK293 tox 79.4µM
COc1ccc(-c2nc3cc(C)ccc3cc2CN2CCCC(C#N)C2)cc1OC (centres undefined)	HEK293 tox inconclusive, NIH3T3 tox inconclusive
CC(C)c1nc2c(c(-c3ccc(O)cc3)n1)CCN(C(=O)c1ccccc1)CC2	none (no result: hNpr1 antagonist, FLuc inh)
COc1ncccc1-c1cc(-c2ccncc2)c2cncn2c1	HEK293 tox inconclusive, NIH3T3 tox 28.2µM
COCCN(Cc1ccsc1)Cc1cn[nH]c1-c1ccc(F)cc1	HEK293 tox 89.1µM
CN1C[C@@H](NC(=O)Nc2ccccc2)C[C@H]1c1nc(-c2ccc(Cl)cc2)no1	hNpr1 antagonist inconclusive, HEK293 tox inconclusive, FLuc inh 35µM, NIH3T3 tox inconclusive
OC(c1ccc2c(c1)CCO2)c1nc(Nc2cccc(C(F)(F)F)c2)n[nH]1 (centres undefined)	HEK293 tox 70.8µM, NIH3T3 tox inconclusive
CC1(C)[C@H](Cc2cc(CCO)on2)C[C@@H]1NCc1ccccn1	none
Cc1ccc(-c2cc(-c3ccncc3)c3cncn3c2)cn1	HEK293 tox inconclusive, NIH3T3 tox inconclusive
CN1CCN(c2cc(=O)c3ccnc(-c4ccccc4O)c3o2)CC1	NIH3T3 tox 22µM
O=C1NC2(CCN(C(=O)c3ccc(C(F)(F)F)cc3)CC2)COc2ccccc21	none
Cc1cc(C)n(C2CCN(c3nccc(-c4ccccn4)n3)C2)n1 (centres undefined)	FLuc inh 45µM
O=[S+]([O-])(Nc1cccnc1)c1ccc2c(c1)OCCN(Cc1ccccc1)C2	hNpr1 antagonist inconclusive, HEK293 tox inconclusive, NIH3T3 tox inconclusive
